Measured values taken from PubChem BioAssay.
Values without a mark were called inactive. The source made the active and inactive calls.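 Rule for the calls, unless noted: active = compounds that lower survival of DLD-1 colon cancer cells in the luminescence readout, no cutoff given; inactive = the rest.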

assay: CellTiter-Glo luminescent readout of SW480 viability loss, NPC library primary (AID 1117343;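 active = compounds that lower viability of the colon cancer cells in the luminescence readout, with no numeric limit stated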); conditions: CellTiter-Glo luminescence; at 20 µM (top of the series)

Row | SMILES | viability decrease (inhibition)
1 | CNC(=O)Oc1cccc2ccccc12 | 114% (active)
2 | C1CN2CCC1CC2 | 4.8%
3 | Cc1nnc2n1-c1sc(CCc3ccc(CC(C)C)cc3)cc1C(c1ccccc1Cl)=NC2C (configuration not stated) | 134% (active)
4 | CCC1(c2ccccc2)C(=O)N(COC)C(=O)N(COC)C1=O | 89.5% (active)
5 | C[C@@]12CCCCC[C@@H](Cc3ccc(O)cc31)[C@H]2N | 6.4%
6 | CCN(CC)C(=O)N[C@@H]1C=C2c3cccc4[nH]cc(c34)C[C@@H]2N(C)C1 | -11.8%
7 | O=C(NC(O)C(Cl)(Cl)Cl)NC(O)C(Cl)(Cl)Cl (configuration not stated) | -28.2%
8 | CCCCCCCCCCCCNCCNCCNCC(=O)O | 100% (active)
9 | O=C(N[C@H]1N=C(c2ccccc2F)c2cccc3c2N(CC3)C1=O)c1cc2ccccc2[nH]1 | 56.9% (active)
10 | CCOP(=S)(OCC)O/N=C(\C#N)c1ccccc1 | 36.2%
11 | OCCOc1ccccc1 | 24.2%
12 | Cc1c(Cl)c(=O)oc2cc(OP(=O)(OCCCl)OCCCl)ccc12 | 29.5%
13 | CCCN(CCC)C(=O)Cc1c(-c2ccc(Cl)cc2)nc2ccc(Cl)cn12 | 18%
14 | O=C(CCl)c1ccc(Cl)cc1Cl | 91.8% (active)
15 | COP(=S)(OC)Oc1ccc(S(=O)(=O)N(C)C)cc1 | 6.4%
16 | Nc1ccccc1C(=O)OCC(O)CO (configuration not stated) | -4.5%
17 | C[N+]1(CCF)[C@@H]2CC[C@H]1CC(OC(=O)C(O)(c1ccccc1)c1ccccc1)C2 (some centres not stated) | -2% (active)
18 | Nc1ccccc1 | 59.6% (active)

Row | SMILES | viability decrease (inhibition)
19 | CCOC(=O)NC(O)C(Cl)(Cl)Cl (configuration not stated) | 16.2%
20 | Oc1ccc(Cl)cc1Cc1ccccc1 | 118% (active)
21 | C[C@]12C[C@@H]3S[C@H]3C[C@@H]1CC[C@H]1[C@H]3CC[C@@H](O)[C@@]3(C)CC[C@@H]12 | 17.2%
22 | C[C@]12CC[C@H]3[C@@H](CCC4=CC(=O)CC[C@@H]43)[C@@H]1CC[C@@H]2OC(=O)CCc1ccco1 | 37.2%
23 | O=C1OC(c2ccc(O)c(S(=O)(=O)O)c2)(c2ccc(O)c(S(=O)(=O)O)c2)c2c(Br)c(Br)c(Br)c(Br)c21 | 84.5% (active)
24 | COc1cc(CC#N)cc(OC)c1OC | 15.5%
25 | CC(C)=CC1C(C(=O)OCN2C(=O)C3=C(CCCC3)C2=O)C1(C)C (configuration not stated) | 63% (active)
26 | COP(=S)(OC)Oc1ccc(S(N)(=O)=O)cc1 | 4.3%
27 | CN1C2CCC(C)(C)C1CC(OC(=O)C(O)(c1cccs1)c1cccs1)C2 (configuration not stated) | 37.2%
28 | C[C@]12CC[C@H]3[C@@H](CC=C4C[C@@H](O)CC[C@@]43C)[C@@H]1CC[C@@H]2O | 28.6%
29 | CN1CCC(O)(c2ccc(F)cc2)C(C(=O)c2ccc(F)cc2)C1 (configuration not stated) | 87% (active)
30 | CC(=O)O[C@H]1C[C@H](O[C@H]2[C@@H](O)C[C@H](O[C@@H]3[C@@H](O)C[C@H](O[C@H]4CC[C@@]5(C)[C@H](CC[C@@H]6[C@H]5C[C@@H](O)[C@]5(C)[C@@H](C7=CC(=O)OC7)CC[C@]65O)C4)O[C@@H]3C)O[C@@H]2C)O[C@H](C)[C@H]1O[C@@H]1O[C@H](CO)[C@@H](O)[C@H](O)[C@@H]1O | 54.2% (active)
31 | CNC(C)[C@@H](O)c1ccc(O)cc1 (some centres not stated) | 27.7%
32 | CCOC(=O)C(c1c(O)c2ccccc2oc1=O)c1c(O)c2ccccc2oc1=O | -18.7%
33 | COC(=O)c1cncn1C(C)c1ccccc1 (configuration not stated) | 24.4%
34 | ClCCCN1CCN(c2cccc(Cl)c2)CC1 | 26.2%
35 | CC(C(O)c1ccccc1)N(C)C/C=C/c1ccccc1 (configuration not stated) | 29.4%
36 | O=c1[nH]c2ccccc2n1C1CCNCC1 | -13.1%

assay: decreased DLD-1 cellular survival, CellTiter-Glo luminescent readout, NPC compound collection, primary HTS (AID 1117346); conditions: DLD-1 viability, CellTiter-Glo luminescence; at 20 µM (top of the series)

Row | SMILES | viability decrease (inhibition)
37 | CNC(=O)Oc1cccc2ccccc12 | 16.3%
38 | C1CN2CCC1CC2 | 3.1%
39 | Cc1nnc2n1-c1sc(CCc3ccc(CC(C)C)cc3)cc1C(c1ccccc1Cl)=NC2C (configuration not stated) | 102% (active)
40 | CCC1(c2ccccc2)C(=O)N(COC)C(=O)N(COC)C1=O | 62.9% (active)
41 | C[C@@]12CCCCC[C@@H](Cc3ccc(O)cc31)[C@H]2N | -12.5%
42 | CCN(CC)C(=O)N[C@@H]1C=C2c3cccc4[nH]cc(c34)C[C@@H]2N(C)C1 | -5.3%
43 | O=C(NC(O)C(Cl)(Cl)Cl)NC(O)C(Cl)(Cl)Cl (configuration not stated) | -0.1%
44 | CCCCCCCCCCCCNCCNCCNCC(=O)O | 101% (active)
45 | O=C(N[C@H]1N=C(c2ccccc2F)c2cccc3c2N(CC3)C1=O)c1cc2ccccc2[nH]1 | 29.7%
46 | CCOP(=S)(OCC)O/N=C(\C#N)c1ccccc1 | -6.4%
47 | OCCOc1ccccc1 | -1.2%
48 | Cc1c(Cl)c(=O)oc2cc(OP(=O)(OCCCl)OCCCl)ccc12 | 0.8%
49 | CCCN(CCC)C(=O)Cc1c(-c2ccc(Cl)cc2)nc2ccc(Cl)cn12 | 27.1%
50 | O=C(CCl)c1ccc(Cl)cc1Cl | 64.8% (active)
51 | COP(=S)(OC)Oc1ccc(S(=O)(=O)N(C)C)cc1 | 0%
52 | Nc1ccccc1C(=O)OCC(O)CO (configuration not stated) | -4.9%
53 | C[N+]1(CCF)[C@@H]2CC[C@H]1CC(OC(=O)C(O)(c1ccccc1)c1ccccc1)C2 (some centres not stated) | -1.5%
54 | Nc1ccccc1 | 26.8%

Row | SMILES | viability decrease (inhibition)
55 | CCOC(=O)NC(O)C(Cl)(Cl)Cl (configuration not stated) | 4.55%
56 | Oc1ccc(Cl)cc1Cc1ccccc1 | 85.4% (active)
57 | C[C@]12C[C@@H]3S[C@H]3C[C@@H]1CC[C@H]1[C@H]3CC[C@@H](O)[C@@]3(C)CC[C@@H]12 | -13.3%
58 | C[C@]12CC[C@H]3[C@@H](CCC4=CC(=O)CC[C@@H]43)[C@@H]1CC[C@@H]2OC(=O)CCc1ccco1 | 14.9%
59 | O=C1OC(c2ccc(O)c(S(=O)(=O)O)c2)(c2ccc(O)c(S(=O)(=O)O)c2)c2c(Br)c(Br)c(Br)c(Br)c21 | -56.3%
60 | COc1cc(CC#N)cc(OC)c1OC | -1.6%
61 | CC(C)=CC1C(C(=O)OCN2C(=O)C3=C(CCCC3)C2=O)C1(C)C (configuration not stated) | 5%
62 | COP(=S)(OC)Oc1ccc(S(N)(=O)=O)cc1 | -0.7%
63 | CN1C2CCC(C)(C)C1CC(OC(=O)C(O)(c1cccs1)c1cccs1)C2 (configuration not stated) | 27.7%
64 | C[C@]12CC[C@H]3[C@@H](CC=C4C[C@@H](O)CC[C@@]43C)[C@@H]1CC[C@@H]2O | 1.05%
65 | CN1CCC(O)(c2ccc(F)cc2)C(C(=O)c2ccc(F)cc2)C1 (configuration not stated) | 72.8% (active)
66 | CC(=O)O[C@H]1C[C@H](O[C@H]2[C@@H](O)C[C@H](O[C@@H]3[C@@H](O)C[C@H](O[C@H]4CC[C@@]5(C)[C@H](CC[C@@H]6[C@H]5C[C@@H](O)[C@]5(C)[C@@H](C7=CC(=O)OC7)CC[C@]65O)C4)O[C@@H]3C)O[C@@H]2C)O[C@H](C)[C@H]1O[C@@H]1O[C@H](CO)[C@@H](O)[C@H](O)[C@@H]1O | 55.1% (active)
67 | CNC(C)[C@@H](O)c1ccc(O)cc1 (some centres not stated) | 6%
68 | CCOC(=O)C(c1c(O)c2ccccc2oc1=O)c1c(O)c2ccccc2oc1=O | 3.4%
69 | COC(=O)c1cncn1C(C)c1ccccc1 (configuration not stated) | 20.5%
70 | ClCCCN1CCN(c2cccc(Cl)c2)CC1 | 50.1% (active)
71 | CC(C(O)c1ccccc1)N(C)C/C=C/c1ccccc1 (configuration not stated) | 7.9%
72 | O=c1[nH]c2ccccc2n1C1CCNCC1 | 7.3%
